STK33 kin inh = human STK33 kinase inhibition. Q9BYT3. actives 0.44% (n = 27,000). inhibition, % at 12.5 µM. ADP-Glo luminescence, MBP substrate. AID 2322; in the data active = inhibition above about 20%; inconclusive = no clear call, values can overlap the other calls
Target sequence (Q9BYT3 whole entry, looked up): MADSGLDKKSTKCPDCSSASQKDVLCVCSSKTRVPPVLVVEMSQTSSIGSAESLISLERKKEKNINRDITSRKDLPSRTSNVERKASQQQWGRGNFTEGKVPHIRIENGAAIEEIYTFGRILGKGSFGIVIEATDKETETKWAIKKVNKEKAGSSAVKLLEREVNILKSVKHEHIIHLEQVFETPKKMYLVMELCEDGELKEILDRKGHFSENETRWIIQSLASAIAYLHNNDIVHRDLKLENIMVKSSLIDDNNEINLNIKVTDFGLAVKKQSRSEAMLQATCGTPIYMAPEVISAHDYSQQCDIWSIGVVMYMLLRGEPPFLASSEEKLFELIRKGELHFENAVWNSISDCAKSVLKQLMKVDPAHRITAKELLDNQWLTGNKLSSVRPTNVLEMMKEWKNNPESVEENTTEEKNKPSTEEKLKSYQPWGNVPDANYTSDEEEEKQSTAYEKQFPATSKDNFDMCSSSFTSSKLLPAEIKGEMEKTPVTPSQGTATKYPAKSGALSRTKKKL
NOMO-1 viab = STK33 inhibitor candidate reducing NOMO-1 cell viability. NOMO-1 AML viability, CellTiter-Glo luminescence, 72 h. inhibition, % (test concentration not listed). actives 7.5% (n = 37,000). AID 2330; in the data active = inhibition above about 80%; inconclusive = no clear call, values can overlap the other calls
PD-1 reversal = reversal of PD-1 mediated T-cell inhibition. primary human CD4 T cells, PD-L1 beads, CellTiter-Glo 96 h. activation, % (no concentration beside the values). 29,000 tested, under 10 active. AID 2316; call rule not given here;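 also: 0% = median vehicle wells and 100% = positive control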
* = called active by the depositor. This is one part of a sample in which hits are shown more often than they occur.

Screening Cc1ccc(F)c(NC(=O)CSc2nnc(-c3ccccc3)n2C)c1 returned STK33 kin inh -1.6, NOMO-1 viab 3.6 and PD-1 reversal 1.5.
`O=C(O)CCNC(=O)c1ccco1` gave NOMO-1 viab 19.3 and PD-1 reversal 0.8.
Screening COc1ccc2c(c1)O[C@H]1c3ccc(O)cc3OC[C@@H]21 returned STK33 kin inh -0.5, NOMO-1 viab 20.4 and PD-1 reversal 3.2.
Screening Cn1cnnc1SCc1nc2ccc([N+](=O)[O-])cc2[nH]1 returned STK33 kin inh -1.8 and NOMO-1 viab 18.8.
`O=C(Nc1ccccc1[N+](=O)[O-])C1(c2ccccc2)CCN(S(=O)(=O)c2ccccc2)CC1` gave STK33 kin inh -1.8 and NOMO-1 viab -8.2.
Screening COc1ccc(OC)c(S(=O)(=O)Nc2ccc(C(N)=O)cc2)c1 returned STK33 kin inh -7.2, NOMO-1 viab 1.2 and PD-1 reversal 1.8.
`CC1CCc2c(sc(NC(=O)CCN3C(=O)c4ccccc4C3=O)c2C#N)C1` (stereo not drawn) gave STK33 kin inh -0.8 and NOMO-1 viab 1.8.
For Cc1ccc(NC(=O)C2Cc3ccccc3CN2S(=O)(=O)c2ccc(C)cc2)cc1 (stereo not drawn) the results were STK33 kin inh 0.7, NOMO-1 viab 36.2 and PD-1 reversal 0.0.
CC(=O)OC(C)(C)/C=C/C(=O)[C@](C)(O)[C@H]1C(O)C[C@@]2(C)[C@@H]3CC=C4[C@@H](C=C(O[C@@H]5O[C@H](CO)[C@@H](O)[C@H](O)[C@H]5O)C(=O)C4(C)C)[C@]3(C)C(=O)C[C@]12C (stereo partly drawn) was read as STK33 kin inh -0.8, NOMO-1 viab 117.1* and PD-1 reversal 0.2.
For O=C(Oc1ccc2ccccc2c1)C1c2ccccc2Oc2ccccc21 the results were NOMO-1 viab 24.4 and PD-1 reversal 0.9.
C[C@H]1CN([C@@H](C)CO)C(=O)c2cccc(NC(=O)NC3CCCCC3)c2O[C@@H]1CN(C)C(=O)Nc1ccc(C(F)(F)F)cc1 was read as NOMO-1 viab 100.0* and PD-1 reversal -4.6.
Screening C[C@H]1CN([C@@H](C)CO)C(=O)Cc2cc(NC(=O)Nc3cccc4ccccc34)ccc2O[C@H]1CN(C)Cc1ccc(C(=O)Nc2ccccc2N)cc1 returned NOMO-1 viab 105.2* and PD-1 reversal -1.2.
Screening C[C@H](CO)N1C[C@H](C)[C@H](CN(C)Cc2ccc3c(c2)OCO3)Oc2ccc(NC(=O)Nc3ccc(F)cc3)cc2C1=O returned STK33 kin inh -3.8, NOMO-1 viab 88.9* and PD-1 reversal -1.7.
Nc1cc(=O)[nH]c(SCC(=O)Nc2ccc(F)cc2)n1 was read as STK33 kin inh 1.6 and NOMO-1 viab 3.6.
C[C@@H]1CN([C@@H](C)CO)C(=O)Cc2cc(NC(=O)CCCN(C)C)ccc2O[C@@H]1CN(C)Cc1ccc(Oc2ccccc2)cc1 was read as STK33 kin inh 5.6 and NOMO-1 viab 20.6.
Screening C[C@H](CO)N1C[C@H](C)[C@H](CN(C)Cc2ccc(-c3ccccc3)cc2)Oc2ccc(NC(=O)Nc3ccccc3)cc2C1=O returned STK33 kin inh 9.2, NOMO-1 viab -13.9 and PD-1 reversal 1.1.
`Cc1ccc(S(=O)(=O)Nc2ccc3c(c2)CC(=O)N([C@H](C)CO)C[C@@H](C)[C@H](CN(C)CC2CC2)O3)cc1` gave NOMO-1 viab 12.1.
`C[C@@H]1CCCCO[C@H](CN(C)Cc2ccc(C(F)(F)F)cc2)[C@@H](C)CN([C@H](C)CO)C(=O)c2cc(NS(C)(=O)=O)ccc2O1` gave STK33 kin inh -0.6 and NOMO-1 viab 15.5.
COc1ccc(CN(C)C[C@H]2Oc3ccc(NC(=O)Nc4ccccc4)cc3C(=O)N([C@@H](C)CO)C[C@H]2C)cc1 was read as NOMO-1 viab 25.4 and PD-1 reversal 0.9.
Screening COc1ccc(C)cc1NC(=O)c1ccc(OCC(=O)Nc2cccc(C(F)(F)F)c2)cc1 returned STK33 kin inh -3.0 and NOMO-1 viab 5.7.
`Cc1cc(=O)oc2cc(OC(C)C(=O)NCC3CCCO3)ccc12` (stereo not drawn) gave STK33 kin inh -0.7, NOMO-1 viab 23.5 and PD-1 reversal 1.4.
`C[C@H]1CN([C@@H](C)CO)C(=O)c2cccc(NC(=O)c3nc4ccccc4s3)c2O[C@@H]1CN(C)Cc1ccc(Oc2ccccc2)cc1` gave NOMO-1 viab 23.4 and PD-1 reversal 2.7.
Screening N#CCCN(CC1COc2ccccc2O1)C(=O)c1ccccc1 (stereo not drawn) returned STK33 kin inh 1.0, NOMO-1 viab 26.8 and PD-1 reversal 1.3.
`COc1ccc(NC(=O)CN(c2ccc(C)c(C)c2)S(C)(=O)=O)c(OC)c1` gave STK33 kin inh -1.5, NOMO-1 viab 16.2 and PD-1 reversal 0.3.
`C[C@@H]1CN([C@@H](C)CO)C(=O)c2cccc(NC(=O)CCCCCC(=O)Nc3ccccc3N)c2O[C@@H]1CN(C)S(=O)(=O)c1ccc(Cl)cc1` gave NOMO-1 viab 121.1* and PD-1 reversal -0.8.
For N#Cc1ccc(NC(=O)C2CCCCC2C(=O)O)cc1 (stereo not drawn) the results were STK33 kin inh -3.4, NOMO-1 viab -5.1 and PD-1 reversal 3.5.
`Cc1nn(C(C)(C)C)c(OC(=O)c2ccc(Cl)cc2)c1S(=O)(=O)c1ccccc1` gave STK33 kin inh 1.8, NOMO-1 viab 121.1* and PD-1 reversal -3.2.
`CC(C)(C)C1CCc2c(sc(NC(=O)COc3ccccc3Cl)c2C(N)=O)C1` (stereo not drawn) gave STK33 kin inh -0.5, NOMO-1 viab 104.3* and PD-1 reversal -4.5.
For COc1ccccc1-c1cc(C(F)(F)F)nc(S(=O)(=O)CCCC(=O)N2CCOCC2)n1 the results were STK33 kin inh -0.4, NOMO-1 viab 135.9* and PD-1 reversal -16.2.
Screening Cc1ccc(CC(=S)N2CCOCC2)cn1 returned NOMO-1 viab 34.2 and PD-1 reversal 0.3.
For COc1ccc(CN(C)C[C@H]2Oc3ccc(NC(=O)Nc4ccc(C(F)(F)F)cc4)cc3CC(=O)N([C@@H](C)CO)C[C@@H]2C)cc1 the results were STK33 kin inh -1.0 and NOMO-1 viab 14.1.
For C[C@H]1CN([C@@H](C)CO)C(=O)c2cccc(NS(=O)(=O)c3ccc(F)cc3)c2O[C@@H]1CN(C)Cc1ccc(C(=O)Nc2ccccc2N)cc1 the results were NOMO-1 viab 94.0* and PD-1 reversal 0.6.
CCOC(=O)C1CCCN(Cc2ccccc2)C1 (stereo not drawn) was read as NOMO-1 viab 6.3 and PD-1 reversal 0.3.
COc1ccc2oc3ccccc3c(=O)c2c1 was read as STK33 kin inh 60.7*, NOMO-1 viab inconclusive and PD-1 reversal -0.8.
Screening C[C@H](CO)N1C[C@H](C)[C@H](CN(C)Cc2ccc(C(=O)Nc3ccccc3N)cc2)Oc2c(NS(C)(=O)=O)cccc2C1=O returned NOMO-1 viab 52.2 and PD-1 reversal 1.0.
`C[C@H]1CN([C@@H](C)CO)C(=O)c2cc(NC(=O)Nc3ccc4c(c3)OCO4)ccc2O[C@@H]1CN(C)Cc1ccc2c(c1)OCO2` gave NOMO-1 viab 26.8 and PD-1 reversal 1.1.
C=C1CCC2[C@](C)(CO)[C@H](O)CC[C@@]2(C)[C@@H]1C/C=C1/C(=O)OC[C@H]1O (stereo partly drawn) was read as STK33 kin inh -0.5, NOMO-1 viab 97.9* and PD-1 reversal -47.5.

Bioassay records (PubChem)
